Our source for the growth values is PubChem BioAssay (NCI).

About 83,000 compounds went through this panel and 20% of them were active in at least one assay; those are over-represented in the sample as a whole.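 48-hour exposure, single concentration, 96-well plates; percent growth endpoint where 0 means no net growth. Active: below 10.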 Values without a mark were called inactive. Activity calls are given as the source filed them.

In this test the test system is RPMI-8226 leukemia. The experiment in a line: NCI-60 one-dose screen, 48 h (100 = growth as untreated, 0 = no growth, -100 = all killed). As to conditions: 10 µM unless noted. The method, then: Growth inhibition of the RPMI-8226 human tumor cell line is measured as a screen for anti-cancer activity. Cells are grown in 96 well plates and exposed to the test compound for 48 hours. Compounds are tested at a single concentration, which is 10^-5 M for most compounds. The reported endpoint is percent growth (GI% or GIPRCNT), where numbers from 0 - 100% represent growth inhibition, and numbers from -100% - 0 represent cell death. For example, a value of 40 represents 60% growth inhibition. A value of 0 means no net growth occurred over the course of the experiment. A value of -40 indicates 40% of cells at the beginning of the experiment died by the end of the experiment. A value of -100 means all cells are dead at the end of the experiment.
NCI-60 Human Tumor Cell Lines Screen was performed using the standard one-dose NCI protocol, which is described in more detail at https://dtp.cancer.gov/discovery_development/nci-60/default.htm.
Compounds with GIPRCNT values below 10 were considered active. Activity score was based on GIPRCNT using the following formula: […]
Score is 0 for GIPRCNT values of 100 or above, 50 for GIPRCNT values of 0, and 100 for GIPRCNT values of -100.
Take `FC(F)(F)c1cccc(-c2cn3c(ccc4ccccc43)n2)c1`: the growth is 94.4%.

For the compound `C/C(=C\c1ccc(OCC(=O)O)c(Cl)c1Cl)[N+](=O)[O-]`, the growth is 99.7%.

For `O=C(C1=Cc2cc3ccccc3n2Cc2cnnn21)c1ccccc1`, the growth was 53.1%.

For `CC(=O)Nc1nc(N)nc(NC(C)=O)c1N=O`, the growth is 118%.

`CCCN=C1NC(=O)/C(=C/c2nc(-c3ccc(OC)cc3)n3ccccc23)S1`: the growth was 74%.

For the compound `COc1ccc(-c2c(N)n[nH]c2-c2cc(OC)c3c(c2)OCCO3)cc1`, the growth is 74.7%.

Take `Nc1cccc(Cl)c1N`: the growth is 69.3%.

In the case of `CCOc1cc2c(Cl)ncnc2c(OCC)c1OCC`, the growth is 15.5%.

For the compound `C=C[C@@H]1C[C@H](O)Cc2c(C)cc(C)cc2N1`, the growth was 84.7%.

Take `COc1cccc(-c2cc3c(O)cc(C#N)cc3[nH]2)c1`: the growth is 36.1%.

With `Cc1ccc(CSC(=N)N)cc1C`, the growth is 78.7%.

In the case of `Cc1cc(C2(c3cc(C)c(O)cc3C)OS(=O)(=O)c3ccccc32)c(C)cc1O`, the growth is 92.4%.

Consider `COc1cc(C(=O)/C=C/c2ccc3nc(-c4cc(F)cc(F)c4)sc3c2)cc(OC)c1OC`, for which the growth was 90.7%.

As for `N#Cc1c(-c2ccccc2)cc(-c2ccccc2)n(CC(=O)NO)c1=O`, the growth was 23.2%.

Regarding `COc1ccc(Nc2nn3c(C)cc(C)nc3c2C(=O)Nc2ccc(C)cc2)c(OC)c1`, the growth was 102%.

Consider `Nc1cccc(-c2nc3sccn3c2-c2ccnc(NCCCNS(=O)(=O)c3cccc4ccccc34)n2)c1`, for which the growth is 8.33% (active).

With `CC(C)C1=CC2=C(C=O)C[C@@H]3[C@](C)(CCC[C@@]3(C)C(=O)OCC#CCN3CCCC3)[C@H]2CC1`, the growth is 33.8%.

Turning to `COc1cc(-c2nc(-c3nc4ccc(Cl)cc4[nH]3)cc3c2[nH]c2ccccc23)cc(OC)c1OC`, the growth was 45.2%.

With `CN(C)CCN1C(=O)c2ccc3c4c(ccc(c24)C1=O)C(=O)N(CCN=C=S)C3=O`, the growth is -45% (active).

With `COc1cc(Cn2cc3c(c2)-c2oncc2CC3)cc(OC)c1OC`, the growth was 22.8%.

In the case of `C=C1C(=O)O[C@H]2[C@H]1CC/C(Cn1cc(CNC(=O)c3cc4ccccc4[nH]3)nn1)=C\CC[C@@]1(C)O[C@@H]21`, the growth was -11.5% (active).

Turning to `N[C@H]1CN(C(=O)c2cc3cc(Br)c(F)c(F)c3[nH]2)C[C@@H]1O`, the growth is 98%.

Take `CC(=O)Nc1scc[n+]1Cc1ccccc1`: the growth is 92.2%.

For `CCc1cnc(=S)n(-c2ccccc2)c1`, the growth was 119%.

Regarding `C=CCSc1n[nH]c(-c2cccs2)n1`, the growth was 103%.

For `O=C1C2(c3ccccc3)C(c3ccccc3)=C(c3ccccc3)C1(c1ccccc1)C1CC=CC12` (stereo not given), the growth was 50.2%.

On to `O=S(=O)(NCCNc1nccc(-c2c(-c3ccc(F)cc3)nc3sccn23)n1)c1ccc(F)cc1`, for which the growth is 74.7%.

Take `CC(C)CSc1nc(NN)c(C#N)c(-c2ccccc2)n1`: the growth was 100%.

Regarding `CC(C)(C)OC(=O)NC(CSCc1ccccc1)C(=O)ON1C(=O)CCC1=O` (stereo not given), the growth is 97.5%.

On to `CC(C)NCCCNC1=C(Cl)C(=O)c2ccccc2C1=O`, for which the growth is 68.4%.

With `O=C1Nc2ccc3c(c2/C1=C\c1cc2c(cc1Br)OCO2)OCO3`, the growth was 14.4%.

Regarding `COc1ccc(-c2nc(SCCC(C)C)nc(Nc3ccc(F)c(Cl)c3)c2C#N)cc1`, the growth is 95.5%.

For the compound `CC(C)c1ccc2occ(C=C3C(=O)NC(=O)NC3=O)c(=O)c2c1`, the growth is 74.8%.

With `O=C(CSc1nc2ccccc2[nH]1)c1ccc(N2CCOCC2)cc1`, the growth was 109%.

Consider `Cc1ccc(S(=O)(=O)Nc2c(Br)cc(Br)cc2C(N)=O)cc1`, for which the growth is 95.2%.

For `COc1ccc(-c2nc(/C=N/Nc3cc(C)nc4ccc(Cl)cc34)c(C)o2)cc1`, the growth was -50.8% (active).

For `CN1CCN(Cc2ccc(NC(=O)c3cncc(C#Cc4cnc(N)c5ccncc45)c3)cc2C(F)(F)F)CC1`, the growth is 18.5%.

In the case of `C/C=C(\C)C(C(=O)NC1CCCCC1)N(C(=O)C1CCc2cc(F)ccc2O1)c1ccc(Cl)cc1` (stereo not given), the growth was 100%.

Take `COc1ccc(C2C(C#N)=C(N)Oc3c2ccc2ccccc32)cc1` (stereo not given): the growth was 44.3%.

Take `Cc1c(C(=O)/C=C/c2csc3ccccc23)[n+](=O)c2ccccc2n1[O-]`: the growth is 7.86% (active).
